According to PubChem BioAssay (Tox21):
Inconclusive results are not listed. The source made the active and inactive calls. Unless noted, the call rests on the fitted dose curve; in most records, active means well fitted curve in the direction sought with a large enough effect in the repeat runs; inconclusive means weak or mixed curves; inactive means no such curve, though single readings can be large; an effect the other way counts as inactive or inconclusive.

How the values were obtained:
[1] = A CellTox Green Cytotoxicity Assay to monitor cytotoxicity in HepG2 cells - 8 hour (AID 1224890); further: nearly all actives have a fitted effect of over 45% in size
Outline: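 HepG2 cells were seeded together with the CellTox Green dye at 600 cells/well, left 5 h at 37 C/5% CO2, then given compounds in DMSO. Fluorescence from dye bound to dead-cell DNA was read repeatedly over 40 h of treatment at 37 C.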

[2] = qHTS assay to identify small molecule antagonists of the estrogen receptor alpha (ER-alpha) signaling pathway using the BG1 cell line in the presence of 0.1 nM 17-beta-estradiol - cell viability counter screen (AID 1259241); further: nearly all actives have a fitted effect of over 40% in size
Outline: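 Live-cell protease activity (CellTiter-Fluor fluorescence, 30 min) was read in the same wells after VM7Luc4E2 cells had been exposed to compounds with 0.1 nM 17beta-estradiol for 22 hr at 37C.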

[3] = qHTS assay to identify small molecule antagonists of the androgen receptor (AR) signaling pathway using the MDA cell line in the presence of 0.5 nM R1881 - cell viability counter screen (AID 1259242); further: nearly all actives have a fitted effect of over 45% in size
Outline: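 MDA-kb2 cells (human breast carcinoma, stably carrying MMTV-luciferase reporter) were exposed to compounds with 0.5 nM R1881 (final) for 16 hr at 37C, 0% CO2; viability then read as live-cell protease fluorescence (CellTiter-Fluor, 30 min) in the same wells.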

[4] = target: Androgen receptor (Homo sapiens) (UniProt P10275); assay: qHTS assay to identify small molecule antagonists of the androgen receptor (AR) signaling pathway using the MDA cell line in the presence of 0.5 nM R1881 (AID 1259243); further: nearly all actives have a fitted effect of over 50% in size
Chain of Androgen receptor (Homo sapiens) (P10275 whole entry, looked up): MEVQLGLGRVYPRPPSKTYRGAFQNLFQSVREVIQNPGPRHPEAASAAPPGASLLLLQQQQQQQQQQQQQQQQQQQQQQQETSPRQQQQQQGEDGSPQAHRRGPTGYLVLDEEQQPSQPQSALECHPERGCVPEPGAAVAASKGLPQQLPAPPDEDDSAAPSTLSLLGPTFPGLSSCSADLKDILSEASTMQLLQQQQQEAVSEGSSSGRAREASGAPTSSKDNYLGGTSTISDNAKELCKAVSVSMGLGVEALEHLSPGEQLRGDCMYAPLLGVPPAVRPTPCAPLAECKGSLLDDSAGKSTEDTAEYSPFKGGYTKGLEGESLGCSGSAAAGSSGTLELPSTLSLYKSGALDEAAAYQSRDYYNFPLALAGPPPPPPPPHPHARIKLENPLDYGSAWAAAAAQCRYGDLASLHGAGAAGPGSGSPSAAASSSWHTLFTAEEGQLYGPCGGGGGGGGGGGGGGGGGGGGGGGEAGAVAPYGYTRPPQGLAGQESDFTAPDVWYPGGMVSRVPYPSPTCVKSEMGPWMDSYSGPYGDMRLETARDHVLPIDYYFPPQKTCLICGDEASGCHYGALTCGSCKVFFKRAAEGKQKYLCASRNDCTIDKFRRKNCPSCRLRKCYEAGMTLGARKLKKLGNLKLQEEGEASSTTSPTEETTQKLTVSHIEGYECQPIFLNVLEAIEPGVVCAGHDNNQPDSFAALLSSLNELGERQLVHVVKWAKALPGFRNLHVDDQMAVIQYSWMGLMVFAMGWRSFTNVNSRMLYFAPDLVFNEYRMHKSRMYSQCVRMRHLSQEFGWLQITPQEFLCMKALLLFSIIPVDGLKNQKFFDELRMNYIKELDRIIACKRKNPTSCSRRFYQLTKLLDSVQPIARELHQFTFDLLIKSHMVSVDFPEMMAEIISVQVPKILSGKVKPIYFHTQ
Outline: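 MDA-kb2 human breast carcinoma cells carrying an MMTV-luciferase reporter (AR- and GR-responsive) were plated, rested 5 hr at 37C, dosed with compounds, then stimulated with 0.5 nM R1881 (final) for 16 hr; luminescence was read after ONE-Glo.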

[5] = target: Estrogen receptor (Homo sapiens) (UniProt P03372); assay: qHTS assay to identify small molecule antagonists of the estrogen receptor alpha (ER-alpha) signaling pathway using the BG1 cell line in the presence of 0.1 nM 17-beta-estradiol (AID 1259244); further: nearly all actives have a fitted effect of over 50% in size
Chain of Estrogen receptor (Homo sapiens) (P03372 whole entry, looked up): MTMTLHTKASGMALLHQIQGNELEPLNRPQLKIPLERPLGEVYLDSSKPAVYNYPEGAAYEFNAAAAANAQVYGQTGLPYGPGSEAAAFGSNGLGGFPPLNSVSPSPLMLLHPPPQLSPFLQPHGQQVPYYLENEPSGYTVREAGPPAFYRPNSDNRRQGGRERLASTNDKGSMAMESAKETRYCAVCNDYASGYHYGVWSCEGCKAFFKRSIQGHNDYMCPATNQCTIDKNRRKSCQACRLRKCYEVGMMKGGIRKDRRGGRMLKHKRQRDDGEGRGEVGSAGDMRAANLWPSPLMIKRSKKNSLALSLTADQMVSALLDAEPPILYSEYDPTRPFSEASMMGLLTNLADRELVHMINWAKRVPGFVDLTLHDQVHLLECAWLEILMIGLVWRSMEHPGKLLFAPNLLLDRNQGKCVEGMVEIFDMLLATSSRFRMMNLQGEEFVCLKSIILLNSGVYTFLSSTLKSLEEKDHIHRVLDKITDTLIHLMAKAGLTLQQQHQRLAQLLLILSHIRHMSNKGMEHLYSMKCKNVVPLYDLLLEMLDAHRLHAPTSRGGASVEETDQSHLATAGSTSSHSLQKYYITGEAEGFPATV
Outline: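 VM7Luc4E2 cells (endogenous full-length ER-alpha, stable 4xERE-luciferase) were grown 5 days in phenol red-free medium with charcoal-stripped FBS, then exposed 22 h at 37C to compounds plus 0.1 nM (final) 17beta-estradiol; ONE-Glo luminescence read-out.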

[6] = qHTS assay to identify small molecule HDAC inhibitors (AID 1259364); further: nearly all actives have a fitted effect of over 45% in size; further: potency means the concentration at half of the fitted maximal effect
Outline: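 Wild-type HCT-116 cells were plated overnight, exposed to compounds for 2 h at 37 °C, then given HDAC-Glo class I/II luminogenic reagent for 30 min at room temperature before luminescence was read.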

[7] = qHTS assay to identify small molecule HDAC inhibitors - cell viability counter screen (AID 1259365); further: series mostly up to about 92 µM; nearly all actives have a fitted effect of over 50% in size
Outline: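 HCT-116 (wild type), 1,500 cells/well, overnight 37C/5% CO2; compound in DMSO 2hr; CellTiter-Glo 30min RT; luminescence read.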

[8] = qHTS assay to identify small molecule agonists of the sonic hedgehog signaling (Shh) pathway - cell viability counter screen (AID 1259366); further: nearly all actives have a fitted effect of over 50% in size
Outline: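 CellTiter-Fluor fluorescence read-out, 1 hr at 37C, added after 23hr compound exposure. Cells: 3T3 Gli1-Luc, an NIH/3T3 clone with stably integrated Gli1-Luc reporter, plated 4hr before compound.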

[9] = qHTS assay to identify small molecule antagonists of the sonic hedgehog signaling (Shh) pathway - cell viability counter screen (AID 1259367); further: nearly all actives have a fitted effect of over 55% in size
Outline: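 NIH/3T3-derived Gli1-Luc reporter cells, 2,000/well, plated 4 hr before compound addition, then stimulated with conditioned medium for 24 hr at 37C. Viability measured in the same wells by CellTiter-Fluor fluorescence, reagent added at 23 hr for 1 hr.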

[10] = qHTS assay to identify small molecule agonists of the sonic hedgehog signaling (Shh) pathway (AID 1259368; calls by dose curve; further: series mostly up to about 92 µM; nearly all actives have a fitted effect of over 15% in size)
Outline: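 NIH/3T3-derived 3T3Gli1-Luc cells carrying a stably integrated Gli1 response element–firefly luciferase reporter were plated, left 4 hr at 37 C, then given compounds in DMSO for 24 hr. Luminescence was read 30 min after adding luciferase reagent.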

[11] = qHTS assay to identify small molecule antagonists of the sonic hedgehog signaling (Shh) pathway (AID 1259369; calls by dose curve; further: nearly all actives have a fitted effect of over 45% in size)
Outline: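 NIH/3T3-derived 3T3Gli1-Luc cells with stably integrated Gli1-Luc reporter were preincubated 4hr at 37 C, then given compounds in DMSO plus Shh conditioned medium and incubated 24hr. Firefly luciferase luminescence read after 30min reagent at room temperature.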

[12] = target: Estrogen receptor beta (Homo sapiens) (UniProt Q92731); assay: qHTS assay to identify small molecule agonists of the estrogen receptor beta (ER-beta) signaling pathway (AID 1259377; active means well fitted activation curve with a large enough effect in the signal ratio in the repeat runs, not every such curve was filed as active; the % refers to the signal ratio)
Chain of Estrogen receptor beta (Homo sapiens) (Q92731 whole entry, looked up): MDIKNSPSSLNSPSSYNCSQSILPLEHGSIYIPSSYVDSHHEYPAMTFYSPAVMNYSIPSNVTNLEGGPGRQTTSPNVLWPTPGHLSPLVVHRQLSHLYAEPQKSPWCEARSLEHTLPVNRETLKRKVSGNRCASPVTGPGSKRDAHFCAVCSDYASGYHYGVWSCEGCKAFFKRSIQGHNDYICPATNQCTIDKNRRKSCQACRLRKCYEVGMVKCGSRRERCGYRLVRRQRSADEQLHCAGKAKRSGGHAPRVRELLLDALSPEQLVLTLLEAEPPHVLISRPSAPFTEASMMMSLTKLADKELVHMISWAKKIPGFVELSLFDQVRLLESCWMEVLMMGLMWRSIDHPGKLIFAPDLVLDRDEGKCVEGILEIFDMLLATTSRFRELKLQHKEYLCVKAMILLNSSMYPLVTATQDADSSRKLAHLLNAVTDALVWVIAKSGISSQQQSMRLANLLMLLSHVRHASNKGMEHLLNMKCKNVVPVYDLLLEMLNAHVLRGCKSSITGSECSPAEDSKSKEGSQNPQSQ
Outline: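 Beta-lactamase reporter readout: fluorescence of LiveBLAzer B/G FRET substrate after 2 h at room temperature, following 16 h compound treatment of ER-beta-UAS-bla HEK293T cells at 37C in 2% charcoal-stripped FBS medium.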

[13] = target: Estrogen receptor beta (Homo sapiens) (UniProt Q92731); assay: qHTS assay to identify small molecule antagonists of the estrogen receptor beta (ER-beta) signaling pathway (AID 1259378; active means well fitted inhibition curve with a large enough effect in the signal ratio in the repeat runs, not every such curve was filed as active; the % refers to the signal ratio)
Outline: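 ER-beta-UAS-bla HEK293T cells in 2% charcoal-stripped FBS medium treated with compound plus 1nM final 17-beta-estradiol for 16 hr at 37C. Beta-lactamase reporter read by FRET substrate fluorescence after 2 hours at room temperature.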

[14] = qHTS assay to identify small molecule agonists of the androgen receptor (AR) signaling pathway in the presence of an antagonist - cell viability counter screen (AID 1259379); further: series mostly up to about 92 µM; nearly all actives have a fitted effect of over 25% in size
Outline: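 MDA-kb2 human breast carcinoma cells (stable MMTV-luciferase, AR/GR responsive) were seeded 3,000 cells/well, pre-incubated 5 hr at 37C without CO2, then given 3.0uM nilutamide and compounds at 15 concentrations for 16 hr. Viability was read by CellTiter-Fluor fluorescence.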

[15] = qHTS assay to identify small molecule agonists of the estrogen receptor beta (ER-beta) signaling pathway - cell viability counter screen (AID 1259380); further: nearly all actives have a fitted effect of over 30% in size
Outline: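 ER-beta-UAS-bla HEK293T cells in medium with 2% charcoal-stripped FBS were preincubated 6 hr at 37C, dosed with compound in DMSO for 16 hr, then after the bla read, CellTiter-Glo was added for 30 min at room temperature; luminescence recorded.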

[16] = target: Androgen receptor (Homo sapiens) (UniProt P10275); assay: qHTS assay to identify small molecule agonists of the androgen receptor (AR) signaling pathway in the presence of an antagonist (AID 1259381; calls by dose curve; further: nearly all actives have a fitted effect of over 15% in size)
Outline: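 MDA-kb2 human breast carcinoma cells carrying an MMTV-luciferase reporter (AR- and GR-responsive) were treated with compounds at 15 concentrations plus 3.0uM final nilutamide for 16hr at 37C without CO2; luminescence was read after ONE-Glo addition.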

[17] = qHTS assay to identify small molecule antagonists of the estrogen receptor beta (ER-beta) signaling pathway - cell viability counter screen (AID 1259382); further: series mostly up to about 92 µM; nearly all actives have a fitted effect of over 55% in size
Outline: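 ER-beta-UAS-bla HEK293T cells (2,000/well, 2% charcoal-stripped FBS) were pre-incubated 6 hr at 37C, then given compound plus 1nM final 17-beta-estradiol for 16 hr. Viability was read in the same wells by CellTiter-Glo luminescence after 30 min at room temperature.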

[18] = target: Estrogen receptor (Homo sapiens) (UniProt P03372); assay: qHTS assay to identify small molecule agonists of the estrogen receptor alpha (ER-alpha) signaling pathway in the presence of an antagonist (AID 1259383; calls by dose curve; further: top concentration of the series differs between compounds; nearly all actives have a fitted effect of over 15% in size)
Outline: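 VM7Luc4E2 cells (endogenous full-length ER-alpha, 4×ERE-luciferase) were precultured 5 days in phenol red-free medium with 10% charcoal-stripped FBS, given 10.0nM ICI-182,780 (final), then treated with compounds at 15 concentrations for 22hr at 37C; luminescence read with ONE-Glo.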

[19] = qHTS assay to identify small molecule agonists or antagonists of the thyroid stimulating hormone receptor (TSHR) signaling pathway - wild type cell line counter screen (AID 1259384; calls by dose curve)
Outline: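 Wild-type Hek293 cells, 800/well, 18 h at 37C, then compound with Ro20-1724 for 30 min RT. cAMP by HTRF (cAMP-d2/anti-cAMP cryptate), 1 h RT, fluorescence read. 15 concentrations, triplicates.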

[20] = qHTS assay to identify small molecule phospholipidosis (PLD) inducers (AID 1259344; active means well fitted curve in the direction sought with a large enough effect; an effect the other way counts as inactive or inconclusive)
Outline: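 HepG2 cells, 900/well, treated with compound plus LipidTOX Red for 24 h at 37 C; amiodarone positive and DMSO negative controls. Fixed with paraformaldehyde/Hoechst, then high-content imaging scored LipidTOX pit count and integrated intensity per well and per cell.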

Measured: Potency

CCOC(=O)c1cc(=O)c2c(OCC(COc3cccc4oc(C(=O)OCC)cc(=O)c34)OC(=O)[C@@H](N)CCCCN)cccc2o1
inactive: [1] | [2] | [3] | [4] | [5] | [6] | [7] | [8] | [9] | [10] | [11] | [12] | [13] | [14] | [15] | [16] | [17] | [18] | [19]

c1ccc(CN(CC2=NCCN2)c2ccccc2)cc1
inactive: [1] | [2] | [3] | [5] | [20] | [6] | [7] | [8] | [9] | [10] | [11] | [12] | [13] | [14] | [15] | [17] | [18] | [19]

CN(C)Cc1ccccc1
inactive: [1] | [2] | [3] | [4] | [20] | [6] | [8] | [10] | [11] | [12] | [13] | [14] | [16] | [17] | [19]

CCCCc1ccc2nc(NC(=O)OC)[nH]c2c1
inactive: [1] | [2] | [3] | [4] | [5] | [20] | [7] | [8] | [12] | [13] | [15] | [16] | [17] | [18]
active: [6] 10.6 µM

Cc1c(C(=O)NCCO)[n+](=O)c2ccccc2n1[O-]
inactive: [1] | [2] | [3] | [4] | [20] | [6] | [7] | [8] | [9] | [10] | [11] | [12] | [13] | [14] | [15] | [16] | [17] | [19]

CCCC(CCC)(C(=O)OCC)C(=O)OCC
inactive: [1] | [2] | [3] | [4] | [5] | [6] | [7] | [8] | [9] | [11] | [12] | [13] | [14] | [15] | [16] | [17] | [18] | [19]

CC(C)c1ccccc1
inactive: [1] | [2] | [3] | [4] | [6] | [7] | [8] | [9] | [10] | [12] | [13] | [14] | [15] | [16] | [17] | [18] | [19]

COc1ccccc1N1CCN(CCCNc2cc(=O)n(C)c(=O)n2C)CC1
inactive: [1] | [2] | [3] | [5] | [20] | [6] | [7] | [8] | [10] | [11] | [12] | [13] | [14] | [15] | [17] | [18] | [19]

CCC(=O)O[C@]1(C(=O)SCF)[C@H](C)C[C@H]2[C@@H]3C[C@H](F)C4=CC(=O)C=C[C@]4(C)[C@@]3(F)[C@@H](O)C[C@@]21C
inactive: [1] | [2] | [3] | [5] | [20] | [6] | [8] | [9] | [11] | [14] | [15] | [17] | [18] | [19]

CCCNC(C)C(=O)Nc1c(C)csc1C(=O)OC (stereo unspecified)
inactive: [1] | [2] | [3] | [5] | [20] | [6] | [7] | [8] | [9] | [10] | [11] | [14] | [15] | [17] | [18] | [19]

FC(F)(F)C(F)(F)C(F)(F)C(F)(F)C(F)(F)C(F)(F)C(F)(F)C(F)(F)Br
inactive: [1] | [2] | [3] | [5] | [20] | [6] | [7] | [8] | [9] | [10] | [11] | [12] | [13] | [14] | [17] | [18] | [19]

Cc1cccc(C)c1NC(=O)CN1CCCCCC1
inactive: [1] | [2] | [3] | [5] | [20] | [6] | [7] | [8] | [9] | [10] | [11] | [12] | [13] | [14] | [15] | [17] | [18] | [19]

Cc1cc(NS(=O)(=O)c2ccc(N)cc2)nc(C)n1
inactive: [1] | [2] | [3] | [5] | [20] | [6] | [7] | [8] | [10] | [11] | [12] | [13] | [14] | [15] | [17] | [18] | [19]

N#Cc1ccc(C(c2ccc(C#N)cc2)n2cncn2)cc1
inactive: [1] | [2] | [3] | [5] | [20] | [6] | [8] | [9] | [10] | [11] | [12] | [13] | [14] | [16] | [17] | [18] | [19]
